Results filed as inconclusive are left out. Entries that show only a call come without a potency. Active and inactive are the calls of the source. Unless noted, calls follow the shape of the dose curve; as a rule, active = well fitted curve in the direction sought with a large enough effect; inconclusive = small, poorly fitted or top-dose-only effect, or another doubt; inactive = no such curve, though single readings can be large; an effect the other way counts as inactive or inconclusive.
Tested on: not listed separately
Assay: qHTS Assay for Identification of Small Molecule Agonists for Hypoxia Response Element Signaling Pathway (AID 914; active = well fitted activation curve with a large enough effect in the signal ratio, with a control signal flat, not every such curve was filed as active; the % refers to the signal ratio)
Settings: ME-180 (cervical carcinoma) HRE-bla reporter, beta-lactamase ratio, CoCl2, 17 h; activation: stronger effect = higher value
Method in brief: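 AC50 values come from titration-series %Activity, taken as the 460/530nm ratio of CCF4 fluorescence (excitation 405nm). CellSensor HRE-bla ME-180 cells were treated 17 hours at 37 C with compound plus an EC50 level of CoCl2.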

| Compound | activation |
| --- | --- |
| Cn1c2c(c(=O)n(C)c1=O)C(NC(=O)C(C)(C)C)(C(F)(F)F)C(=O)N2 (stereo unspecified) | 8.6% (inactive) |
| CC1(C)Cc2c(C#N)c(NCC3CCCO3)nc(-c3ccco3)c2CO1 (stereo unspecified) | 25.9% (inactive) |
| COc1ccc(-c2nn3c(COc4ccccc4)nnc3s2)cc1OC | -19.3% (inactive) |
| COc1ccc(CCCNC(=O)CC#N)cc1OC | 5.59% (inactive) |
| Cc1cc(C)n(C(=O)CN2C(=O)CCC2=O)n1 | 6.68% (inactive) |
| COC(=O)C(NC(C)=O)(Nc1ccc(Br)cn1)C(F)(F)F (stereo unspecified) | 3.3% (inactive) |

Target: Muscarinic acetylcholine receptor M1 (Rattus norvegicus) (UniProt P08482)
Sequence (P08482 whole entry, looked up): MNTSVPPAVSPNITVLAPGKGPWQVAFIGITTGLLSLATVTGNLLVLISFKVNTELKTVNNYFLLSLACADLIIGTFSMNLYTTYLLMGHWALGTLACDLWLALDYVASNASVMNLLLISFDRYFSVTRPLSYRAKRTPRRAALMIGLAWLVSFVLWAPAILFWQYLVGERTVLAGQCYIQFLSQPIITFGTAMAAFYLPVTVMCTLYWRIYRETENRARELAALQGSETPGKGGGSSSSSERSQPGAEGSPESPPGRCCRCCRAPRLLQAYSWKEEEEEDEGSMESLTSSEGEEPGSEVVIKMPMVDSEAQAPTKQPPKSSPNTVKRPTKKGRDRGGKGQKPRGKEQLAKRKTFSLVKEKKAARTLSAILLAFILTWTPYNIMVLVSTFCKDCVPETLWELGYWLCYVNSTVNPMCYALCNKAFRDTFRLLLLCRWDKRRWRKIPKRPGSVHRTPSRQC
Assay: qHTS Assay for Antagonists of Acetylcholine Muscarinic M1 Receptor: Kinetic Measurement of Intracellular Calcium Response (AID 943); also: nearly all actives have a fitted effect of over 75% in size; also: potency is read from the fitted curve at half-maximal effect
Settings: M1-expressing cells, kinetic intracellular calcium fluorescence; series mostly up to 35.3 µM
Method in brief: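 CHO cells stably expressing rat M1 were loaded with no-wash Fluo-4 dye for 1 h at 37C, pre-incubated 10 min with compound, then challenged with EC80 carbachol (100 nM final); kinetic calcium read 4 min, peak/basal ratio.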

| Compound | Potency |
| --- | --- |
| CN(C)CCCO[C@H]1[C@H]([C@H](O)CO)O[C@H]2OC(C)(C)O[C@@H]21 | inactive |
| CCCCCCCCCCCCCCCCCC(=O)NC[C@@H](COP(=O)([O-])OCC[N+](C)(C)C)OCC | 7.08 µM (active) |
| CCCCCCCCCC(=O)N[C@@H](CN1CCOCC1)[C@@H](O)c1ccccc1 | inactive |

Target: Pyruvate kinase (Leishmania mexicana) (UniProt Q27686)
Sequence (Q27686 2-499 E452W): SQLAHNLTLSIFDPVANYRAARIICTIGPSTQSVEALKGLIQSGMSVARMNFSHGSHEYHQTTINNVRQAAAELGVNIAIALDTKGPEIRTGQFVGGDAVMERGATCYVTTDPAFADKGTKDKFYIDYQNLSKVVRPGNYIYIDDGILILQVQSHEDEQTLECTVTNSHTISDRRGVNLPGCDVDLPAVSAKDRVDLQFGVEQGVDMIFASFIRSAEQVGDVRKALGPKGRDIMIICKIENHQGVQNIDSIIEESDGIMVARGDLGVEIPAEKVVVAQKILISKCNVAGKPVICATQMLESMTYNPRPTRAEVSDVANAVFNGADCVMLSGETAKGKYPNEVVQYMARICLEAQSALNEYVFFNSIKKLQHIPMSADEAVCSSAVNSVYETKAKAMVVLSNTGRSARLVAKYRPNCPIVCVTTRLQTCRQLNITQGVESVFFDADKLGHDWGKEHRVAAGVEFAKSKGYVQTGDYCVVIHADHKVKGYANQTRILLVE
Assay: qHTS Validation Assay for Inhibitors of Leishmania Mexicana Pyruvate Kinase (AID 945)
Settings: purified L. mexicana pyruvate kinase, enzyme activity, E451W mutant enzyme; series mostly up to 57.5 µM
Method in brief: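 Purified LmPYK (E451W mutant, 0.2 nM) was incubated 1 h at room temperature with 0.5 mM PEP and 0.1 mM ADP in 50 mM imidazole pH 7.2, 50 mM KCl, 7 mM MgCl2; ATP formed was read by PKLight luminescence, normalized to DMSO wells.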

| Compound | Potency |
| --- | --- |
| CN(C)CCCO[C@H]1[C@H]([C@H](O)CO)O[C@H]2OC(C)(C)O[C@@H]21 | inactive |
| CCCCCCCCCCCCCCCCCC(=O)NC[C@@H](COP(=O)([O-])OCC[N+](C)(C)C)OCC | inactive |
| CCCCCCCCCC(=O)N[C@@H](CN1CCOCC1)[C@@H](O)c1ccccc1 | inactive |

Target: Pyruvate kinase PKM (Homo sapiens) (UniProt P14618)
Sequence (P14618 whole entry, looked up): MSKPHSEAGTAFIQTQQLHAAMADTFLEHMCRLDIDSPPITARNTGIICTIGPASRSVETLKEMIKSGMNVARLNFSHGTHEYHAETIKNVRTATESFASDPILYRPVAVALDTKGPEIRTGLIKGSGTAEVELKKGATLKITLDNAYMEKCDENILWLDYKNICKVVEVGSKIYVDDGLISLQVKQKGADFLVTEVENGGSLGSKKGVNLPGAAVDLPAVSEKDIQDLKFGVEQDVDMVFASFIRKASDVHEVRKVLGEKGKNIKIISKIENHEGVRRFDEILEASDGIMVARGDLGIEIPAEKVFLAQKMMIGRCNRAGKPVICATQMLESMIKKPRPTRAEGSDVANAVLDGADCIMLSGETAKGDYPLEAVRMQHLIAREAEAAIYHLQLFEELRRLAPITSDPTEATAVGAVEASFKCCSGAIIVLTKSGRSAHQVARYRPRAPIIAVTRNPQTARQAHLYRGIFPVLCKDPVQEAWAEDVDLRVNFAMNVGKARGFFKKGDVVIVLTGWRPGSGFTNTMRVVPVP
Assay: qHTS Assay for Activators of Human Muscle Pyruvate Kinase (AID 954; active = well fitted curve in the direction sought with a large enough effect, not every such curve was filed as active)
Settings: purified human muscle pyruvate kinase, luciferase-coupled luminescence, 1 h; series mostly up to 57.5 µM
Method in brief: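 Purified human PKM2 (0.1 nM) with 0.5 mM PEP (Km) and 0.1 mM ADP in 50 mM imidazole pH 7.2, KCl, MgCl2, 1 h at room temperature; ATP formed read by coupled luciferase luminescence. Normalized to no-enzyme/110 uM thiadiazolimine inhibition; 0.3 nM enzyme column for activation.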

| Compound | outcome |
| --- | --- |
| CN(C)CCCO[C@H]1[C@H]([C@H](O)CO)O[C@H]2OC(C)(C)O[C@@H]21 | inactive |
| CCCCCCCCCCCCCCCCCC(=O)NC[C@@H](COP(=O)([O-])OCC[N+](C)(C)C)OCC | inactive |
| CCCCCCCCCC(=O)N[C@@H](CN1CCOCC1)[C@@H](O)c1ccccc1 | inactive |

Target: Alpha-galactosidase A (Homo sapiens) (UniProt P06280)
Sequence (P06280 whole entry, looked up): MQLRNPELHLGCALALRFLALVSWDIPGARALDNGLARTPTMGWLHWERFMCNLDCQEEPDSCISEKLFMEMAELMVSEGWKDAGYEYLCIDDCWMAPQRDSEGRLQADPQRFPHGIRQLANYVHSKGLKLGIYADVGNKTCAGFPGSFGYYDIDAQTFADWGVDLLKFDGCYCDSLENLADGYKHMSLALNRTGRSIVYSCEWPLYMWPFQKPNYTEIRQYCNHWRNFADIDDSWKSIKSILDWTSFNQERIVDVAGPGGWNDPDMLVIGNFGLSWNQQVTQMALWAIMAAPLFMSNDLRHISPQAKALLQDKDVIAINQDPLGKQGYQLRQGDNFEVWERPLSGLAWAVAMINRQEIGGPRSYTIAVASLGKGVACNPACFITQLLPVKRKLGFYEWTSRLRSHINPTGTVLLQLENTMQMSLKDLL
Assay: Counterscreen for Glucocerebrosidase Inhibitors: qHTS Assay for Human alpha-Galactosidase at pH 4.5 (AID 992)
Settings: purified enzyme, fluorogenic substrate; series mostly up to 76.9 µM
Method in brief: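 Human enzyme (2 nM) with 80 uM 4-methylumbelliferyl alpha-D-galactopyranoside in 50 mM citric acid, 0.005% Tween-20, pH 4.5, 20 min at room temperature. Compounds 0.7 nM–77 uM; fluorescence Ex 365/Em 440 after pH 10 stop; AC50 from Hill fits.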

| Compound | outcome |
| --- | --- |
| CN(C)CCCO[C@H]1[C@H]([C@H](O)CO)O[C@H]2OC(C)(C)O[C@@H]21 | inactive |
| CCCCCCCCCCCCCCCCCC(=O)NC[C@@H](COP(=O)([O-])OCC[N+](C)(C)C)OCC | inactive |
| CCCCCCCCCC(=O)N[C@@H](CN1CCOCC1)[C@@H](O)c1ccccc1 | inactive |

Target: alpha-glucosidase (Oryza sativa, rice) (UniProt Q653V4)
Assay: Counterscreen for Glucocerebrosidase Inhibitors: qHTS Assay for Rice alpha-Glucosidase at pH 5.0 (AID 997)
Settings: rice alpha-glucosidase enzyme activity; series mostly up to 76.9 µM
Method in brief: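 Rice alpha-glucosidase (4 nM final) with 400 uM 4-methylumbelliferyl-alpha-D-glucopyranoside in citrate buffer pH 5.0, 20 min at room temperature, stopped at pH 10; fluorescence 365/440 nm, compounds 0.7 nM–77 uM, AC50 from Hill fits.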

| Compound | outcome |
| --- | --- |
| CN(C)CCCO[C@H]1[C@H]([C@H](O)CO)O[C@H]2OC(C)(C)O[C@@H]21 | inactive |
| CCCCCCCCCCCCCCCCCC(=O)NC[C@@H](COP(=O)([O-])OCC[N+](C)(C)C)OCC | inactive |
| CCCCCCCCCC(=O)N[C@@H](CN1CCOCC1)[C@@H](O)c1ccccc1 | inactive |
